Experimental findings from PubChem BioAssay (NCATS) are described below.

The structures appear in SMILES notation. Values without a mark were called inactive. Inconclusive results are not listed. Activity calls are given as the source filed them. Unless noted, calls come from the whole dose curve; as a rule, active = well fitted curve in either direction with a large enough effect (not every such curve was filed as active); inconclusive = small, poorly fitted or top-dose-only effect, or another doubt; inactive = flat fitted curve, though single readings scatter.

A short description of assay [1]: AP1 Signaling Pathway (AID 357).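 Note: ME-180 reporter cells stimulated with EGF at its EC50 level; % is set by controls: 0 for no effect and ±100 for the full control effect.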 The conditions noted are these: ME-180 AP-1-bla reporter, EGF-induced, beta-lactamase ratio, 5 h; at 7.69 µM (top of the series) unless noted. In outline:
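Modulation of EGF-driven AP-1 transcription was assessed with a beta-lactamase reporter in ME-180 cells. Compound and EC50 EGF were co-incubated 5 hours at 37 °C before 2.5-hour CCF4 loading at room temperature and dual-emission reading.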

In assay [2] the target is Cytochrome P450 1A2 (Homo sapiens) (UniProt P05177). Kind of assay: p450-cyp1a2 (AID 410; calls by dose curve;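 note: -100% = full effect of reference inhibitor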). The procedure, abridged:
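20nM CYP1A2, 100uM Luciferin-ME (=Km), 100mM KPO4; cpd 10 min RT; +NADPH regen, 60 min RT; stop/detect 20 min; luminescence. Normalized to furafylline 57 uM = full inhibition.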

The nature of assay [3]: NFAT Signaling Pathway (AID 444).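 Note: carbachol stimulus at about its EC50 of 1 µM final; % is set by controls: 0 for no effect and ±100 for the full control effect.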 To be noted: Jurkat NFAT-bla M1, carbachol, beta-lactamase ratio, 5 h; at 7.69 µM (top of the series) unless noted. In outline: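 Read-out: CCF4 FRET ratio (460 nm/530 nm) after 1 h RT dye loading, used for %activity and AC50 from titration series. Cells: Jurkat NFAT-β-lactamase/M1 line, treated with compound plus 1 uM carbachol for 5 h, 37 °C.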

A short description of assay [4]: Stat Signaling Pathway (AID 446).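 Note: ME-180 cervical cancer cells given 40 pM IL-6 alongside compound; SIE-controlled beta-lactamase reporter measured as 460/530 nm FRET emission ratio; % is set by controls: 0 for no effect and ±100 for the full control effect.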 The conditions noted are these: ME-180 (cervical carcinoma) SIE beta-lactamase reporter, IL-6 stimulated, 5 h; at 7.69 µM (top of the series) unless noted. In outline:
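Compound effects on IL-6-induced STAT reporter activity were measured in ME-180 cells. After overnight culture, cells were co-treated with 40 pM IL-6 for 5 hrs before beta-lactamase substrate loading at room temperature.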

Assay [5] deals with Glucocorticoid receptor (Homo sapiens) (UniProt P04150). Kind of assay: GR-GFP Redistribution (AID 450;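 active = compounds whose dose series gives a full or clear partial fitted curve of increased nuclear translocation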; note: potency is the fitted concentration of half-maximal effect). To be noted: U2OS GR-GFP nuclear translocation, laser cytometry, 2 h.
Glucocorticoid receptor (Homo sapiens), sequence (P04150 whole entry, looked up, the tested form may be a part): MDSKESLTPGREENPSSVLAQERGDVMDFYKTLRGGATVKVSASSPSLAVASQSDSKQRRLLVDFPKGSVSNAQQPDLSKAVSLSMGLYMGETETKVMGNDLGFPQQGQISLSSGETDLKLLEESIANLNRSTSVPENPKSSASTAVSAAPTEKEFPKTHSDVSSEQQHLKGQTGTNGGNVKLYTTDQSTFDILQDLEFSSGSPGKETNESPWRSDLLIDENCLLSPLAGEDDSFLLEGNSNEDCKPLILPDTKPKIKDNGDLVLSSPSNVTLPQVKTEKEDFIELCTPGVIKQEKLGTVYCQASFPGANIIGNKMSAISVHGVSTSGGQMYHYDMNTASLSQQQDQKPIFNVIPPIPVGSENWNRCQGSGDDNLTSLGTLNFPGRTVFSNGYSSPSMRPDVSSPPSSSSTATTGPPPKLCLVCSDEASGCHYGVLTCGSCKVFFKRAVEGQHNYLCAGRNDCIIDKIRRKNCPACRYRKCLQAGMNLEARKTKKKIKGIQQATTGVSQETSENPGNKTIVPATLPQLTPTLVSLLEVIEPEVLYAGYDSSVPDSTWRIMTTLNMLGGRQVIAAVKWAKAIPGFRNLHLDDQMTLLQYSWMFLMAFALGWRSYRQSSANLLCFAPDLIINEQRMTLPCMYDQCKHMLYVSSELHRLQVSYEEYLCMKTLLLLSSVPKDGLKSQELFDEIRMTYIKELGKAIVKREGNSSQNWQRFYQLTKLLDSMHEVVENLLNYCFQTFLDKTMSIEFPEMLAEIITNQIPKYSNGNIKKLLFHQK
The target is the same in assay [6]. Put plainly: GR-EFC Redistribution (AID 451; calls by dose curve; note: potency is the fitted concentration of half-maximal effect). To be noted: CHO-K1 GR-EFC translocation, beta-gal luminescence, 2 h. The procedure, abridged: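 Translocation of GR-ED fusion to nuclear EA restores b-gal, read by luminescence after 1 h room-temperature detection. Engineered CHO-K1 biosensor cells, 1,000/well, exposed 2 h at 37 C to titrations up to 46 uM final.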

Assay [7] deals with Mitogen-activated protein kinase 10 (Mus musculus) (UniProt Q61831). Put plainly: JNK3 AlphaScreen Assay (AID 530).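 Note: kinase came from lysate of stimulated human HepG2 cells; signal reports phosphorylation of biotinylated GST-cJun 1-79 at Ser73 with 10 µM ATP; % is set by controls: 0 for no effect and ±100 for the full control effect.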 In outline: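 Kinase buffer: 20 mM Tris-HCl pH 7.6, 10 mM MgCl2, 1 mM DTT, 0.1 mM Na3VO4, 0.01% Tween-20; ATP 10 uM. Substrate biotin-GST-cJun(1-79), enzyme from activated HepG2 lysates. Detection by Ser73 phospho-antibody AlphaScreen.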
(Alpha assays give light when donor and acceptor beads are brought close together.)

For assay [8], the target named is 3',5'-cyclic-AMP phosphodiesterase 4B (Homo sapiens) (UniProt Q07343). Put plainly: qHTS Assay for Inhibitors of PDE-IV (AID 607; active = well fitted activation curve with a large enough effect in the main read-out, with a control signal flat, not every such curve was filed as active; note: % of control where 0% means no effect). In outline: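 ACTOne HEK293 cells carry a modified cAMP-gated CNG channel and express endogenous PDE4; plated 1000 cells/well, compounds up to 22.9 uM final. Membrane-potential dye fluorescence (ex 535/em 590) was read; parental cells received 10 uM forskolin + 100 uM RO 20-1724.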
3',5'-cyclic-AMP phosphodiesterase 4B (Homo sapiens), sequence (Q07343 whole entry, looked up): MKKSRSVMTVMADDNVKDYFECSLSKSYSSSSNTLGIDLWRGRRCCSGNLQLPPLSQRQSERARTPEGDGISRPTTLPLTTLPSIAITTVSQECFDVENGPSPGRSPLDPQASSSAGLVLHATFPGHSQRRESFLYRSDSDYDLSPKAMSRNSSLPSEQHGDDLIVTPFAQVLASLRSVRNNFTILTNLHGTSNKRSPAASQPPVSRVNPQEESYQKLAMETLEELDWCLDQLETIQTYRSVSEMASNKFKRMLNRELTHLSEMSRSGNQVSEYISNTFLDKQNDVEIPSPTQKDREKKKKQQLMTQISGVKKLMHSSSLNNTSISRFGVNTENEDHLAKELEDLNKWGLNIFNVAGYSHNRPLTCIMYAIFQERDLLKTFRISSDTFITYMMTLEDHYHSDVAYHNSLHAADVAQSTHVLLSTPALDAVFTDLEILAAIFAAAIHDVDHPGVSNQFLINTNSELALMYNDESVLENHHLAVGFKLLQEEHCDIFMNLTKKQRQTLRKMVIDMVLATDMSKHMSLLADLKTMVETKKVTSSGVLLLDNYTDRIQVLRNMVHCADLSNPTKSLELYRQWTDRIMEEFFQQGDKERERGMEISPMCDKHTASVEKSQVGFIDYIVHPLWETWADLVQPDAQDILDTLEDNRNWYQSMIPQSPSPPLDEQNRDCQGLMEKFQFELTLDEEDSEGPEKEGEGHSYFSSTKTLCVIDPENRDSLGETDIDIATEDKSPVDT
Background: Quantitative high-throughput screening tests each substance at several concentrations.

In assay [9] the target is Cytochrome P450 2D6 (Homo sapiens) (UniProt P10635). Put plainly: qHTS Assay for Inhibitors and Substrates of Cytochrome P450 2D6 (AID 891; active = well fitted curve in the direction sought with a large enough effect; an effect the other way counts as inactive or inconclusive; note: nearly all actives have a fitted effect of over 60% in size; note: potency is the fitted concentration of half-maximal effect). In outline:
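Luminescent read-out of luciferin formed by 5 nM human CYP2D6 demethylating 30 uM Luciferin-ME EGE (Km level) over 60 min at room temperature after NADPH regeneration addition. Data normalized to full inhibition by 1.43 uM quinidine.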

For assay [10], the target named is Cytochrome P450 2C19 (Homo sapiens) (UniProt P33261). Put plainly: qHTS Assay for Inhibitors and Substrates of Cytochrome P450 2C19 (AID 899; active = well fitted curve in the direction sought with a large enough effect; an effect the other way counts as inactive or inconclusive; note: % is set by controls: 0 for no effect and ±100 for the full control effect; nearly all actives have a fitted effect of over 60% in size). The procedure, abridged:
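5nM enzyme + 10uM Luciferin-H EGE (=KM), 50mM KPO4; cpd pin-transferred, 10 min 37C; NADPH regen, 60 min 37C; stopped w/ luciferin detection reagent, 20 min; luminescence. Normalized to 57uM ketoconazole (AC100).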

In assay [11] the target is Cytochrome P450 3A4 (Homo sapiens) (UniProt P08684). Put plainly: qHTS Assay for Activators of Cytochrome P450 3A4 (AID 885; active = well fitted curve in the direction sought with a large enough effect; an effect the other way counts as inactive or inconclusive; note: nearly all actives have a fitted effect of over 65% in size). The procedure, abridged: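 CYP3A4 activity: Luciferin-PPXE O-dealkylation, 25uM substrate, 200mM KPO4, RT throughout. Read-out is luciferase luminescence; higher values reflect activation.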
Cytochrome P450 3A4 (Homo sapiens), sequence (P08684 whole entry, looked up): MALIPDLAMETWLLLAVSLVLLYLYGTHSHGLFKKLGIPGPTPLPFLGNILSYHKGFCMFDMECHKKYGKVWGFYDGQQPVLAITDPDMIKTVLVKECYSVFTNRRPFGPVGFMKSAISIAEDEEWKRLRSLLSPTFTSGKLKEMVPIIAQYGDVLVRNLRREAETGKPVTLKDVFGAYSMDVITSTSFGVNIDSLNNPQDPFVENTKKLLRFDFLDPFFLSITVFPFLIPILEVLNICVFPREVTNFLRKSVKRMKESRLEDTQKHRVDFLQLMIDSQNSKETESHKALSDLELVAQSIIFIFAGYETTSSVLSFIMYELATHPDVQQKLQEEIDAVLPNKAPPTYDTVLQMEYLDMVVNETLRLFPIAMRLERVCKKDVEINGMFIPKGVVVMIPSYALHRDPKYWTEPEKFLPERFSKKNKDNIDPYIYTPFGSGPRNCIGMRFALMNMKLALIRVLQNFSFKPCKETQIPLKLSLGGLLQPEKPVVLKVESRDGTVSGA
A short description of assay [12]: qHTS Assay for Identification of Small Molecule Agonists for Thrombopoietin (TPO) Signaling Pathway (AID 917; active = well fitted curve in the direction sought with a large enough effect; an effect the other way counts as inactive or inconclusive; note: % is set by controls: 0 for no effect and ±100 for the full control effect). In outline:
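First, Ba/F3 cells with human TPO receptor were held overnight without IL-3. Next, compounds and TPO (26 pM final) were added. After 24 hrs at 37 C, luciferase detection reagent was added and luminescence measured following 10 min at room temperature.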

Assay [13] has as its target Muscarinic acetylcholine receptor M1 (Rattus norvegicus) (UniProt P08482). Put plainly: qHTS Assay for Antagonists of Acetylcholine Muscarinic M1 Receptor: Kinetic Measurement of Intracellular Calcium Response (AID 943; active = well fitted curve in the direction sought with a large enough effect; an effect the other way counts as inactive or inconclusive;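 note: Fluo-4 calcium signal as peak divided by basal fluorescence over 4 min; nearly all actives have a fitted effect of over 75% in size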). In outline:
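Read-out: peak over basal Fluo-4 fluorescence, kinetic at 1 Hz for 4 min after EC80 carbachol (100 nM final). Rat M1-CHO cells, dye loaded 1 h at 37C, compound added 10 min before agonist.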

The target is the same in assay [14]. Kind of assay: qHTS Assay for Antagonists of Acetylcholine Muscarinic M1 Receptor: Measurement of IP-One Response (AID 944; active = well fitted curve in the direction sought with a large enough effect; an effect the other way counts as inactive or inconclusive; note: nearly all actives have a fitted effect of over 75% in size). In outline: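 Read-out: HTRF competition between d2-IP1 and Eu-cryptate anti-IP1 antibody, emission 620 and 665 nm. Stimulus was carbachol, EC80 (200 nM), for 30 min in M1-CHO cells (rat receptor), after 10 min compound pre-treatment.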

For assay [15], the target named is Pyruvate kinase (Leishmania mexicana) (UniProt Q27686). Kind of assay: qHTS Validation Assay for Inhibitors of Leishmania Mexicana Pyruvate Kinase (AID 945; active = well fitted curve in the direction sought with a large enough effect; an effect the other way counts as inactive or inconclusive;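 note: 0% = DMSO only neutral control wells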). In outline:
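Purified LmPYK (E451W mutant, 0.2 nM) was incubated 1 h at room temperature with 0.5 mM PEP and 0.1 mM ADP in 50 mM imidazole pH 7.2, 50 mM KCl, 7 mM MgCl2; ATP formed was read by PKLight luminescence, normalized to DMSO wells.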

The target in assay [16] is Pyruvate kinase PKM (Homo sapiens) (UniProt P14618). Kind of assay: qHTS Assay for Activators of Human Muscle Pyruvate Kinase (AID 954; active = well fitted curve in the direction sought with a large enough effect, not every such curve was filed as active;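 note: 0% = uninhibited enzyme and -100% = no enzyme or full thiadiazolimine inhibition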). In outline: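 A coupled luminescent readout tracked ATP made from ADP by purified PKM2. Final conditions included 0.1 nM enzyme, PEP and ADP at 0.5 and 0.1 mM, pH 7.2 imidazole buffer with BSA, and a one-hour room-temperature reaction.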

The target in assay [17] is Alpha-galactosidase A (Homo sapiens) (UniProt P06280). Put plainly: Counterscreen for Glucocerebrosidase Inhibitors: qHTS Assay for Human alpha-Galactosidase at pH 4.5 (AID 992; active = well fitted curve in the direction sought with a large enough effect; an effect the other way counts as inactive or inconclusive; note: 0% is about no effect). The procedure, abridged:
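Citrate buffer pH 4.5, Tween-20 0.005%. Enzyme 2 nM, substrate 80 uM, 20 min RT. Stop pH 10. Fluorescence Ex 365/Em 440. AC50 by Hill fit.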
Background: The purpose of a counterscreen is to sort out artefacts and off-target activity.

Assay [18] concerns the target alpha-glucosidase (Oryza sativa, rice) (UniProt Q653V4). Kind of assay: Counterscreen for Glucocerebrosidase Inhibitors: qHTS Assay for Rice alpha-Glucosidase at pH 5.0 (AID 997; active = well fitted curve in the direction sought with a large enough effect; an effect the other way counts as inactive or inconclusive;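 note: 0% = full activity with enzyme and -100% = basal without enzyme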). The procedure, abridged:
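Endpoint fluorogenic assay at pH 5.0: compounds (0.7 nM to 77 uM) titrated against 4 nM rice enzyme and 400 uM 4-MU-alpha-glucoside for 20 min at room temperature; NaOH/glycine stop, read ex 365/em 440 nm, Hill-fitted AC50.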

Cytochrome P450 1A2 (Homo sapiens), sequence (P05177 whole entry, looked up): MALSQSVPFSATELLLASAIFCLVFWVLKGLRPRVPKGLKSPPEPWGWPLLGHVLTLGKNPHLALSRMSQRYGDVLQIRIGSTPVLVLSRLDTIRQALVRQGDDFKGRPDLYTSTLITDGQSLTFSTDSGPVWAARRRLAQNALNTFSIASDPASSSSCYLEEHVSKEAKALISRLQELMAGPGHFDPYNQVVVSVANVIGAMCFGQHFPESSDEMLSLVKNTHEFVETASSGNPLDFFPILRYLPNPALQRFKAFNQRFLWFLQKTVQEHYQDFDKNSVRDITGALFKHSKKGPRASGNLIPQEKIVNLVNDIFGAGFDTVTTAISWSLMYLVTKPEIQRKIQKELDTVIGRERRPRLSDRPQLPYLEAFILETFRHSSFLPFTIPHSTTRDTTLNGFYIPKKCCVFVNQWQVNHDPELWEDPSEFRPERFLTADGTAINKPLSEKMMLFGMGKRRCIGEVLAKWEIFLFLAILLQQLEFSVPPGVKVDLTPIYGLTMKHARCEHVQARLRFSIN
Cytochrome P450 2D6 (Homo sapiens), sequence (P10635 whole entry, looked up): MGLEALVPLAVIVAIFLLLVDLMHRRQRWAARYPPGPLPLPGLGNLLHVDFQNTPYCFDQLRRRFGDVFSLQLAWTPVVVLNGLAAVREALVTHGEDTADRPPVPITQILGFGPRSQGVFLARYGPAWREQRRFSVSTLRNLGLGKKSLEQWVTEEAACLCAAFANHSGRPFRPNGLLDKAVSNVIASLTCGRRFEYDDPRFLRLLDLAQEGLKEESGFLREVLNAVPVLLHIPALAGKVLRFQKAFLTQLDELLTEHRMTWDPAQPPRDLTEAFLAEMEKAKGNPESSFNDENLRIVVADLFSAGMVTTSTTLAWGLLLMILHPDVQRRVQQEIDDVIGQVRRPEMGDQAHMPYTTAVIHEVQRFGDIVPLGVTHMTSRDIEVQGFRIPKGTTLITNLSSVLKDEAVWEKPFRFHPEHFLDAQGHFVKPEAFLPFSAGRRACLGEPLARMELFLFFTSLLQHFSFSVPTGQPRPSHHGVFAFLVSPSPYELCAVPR
Cytochrome P450 2C19 (Homo sapiens), sequence (P33261 whole entry, looked up): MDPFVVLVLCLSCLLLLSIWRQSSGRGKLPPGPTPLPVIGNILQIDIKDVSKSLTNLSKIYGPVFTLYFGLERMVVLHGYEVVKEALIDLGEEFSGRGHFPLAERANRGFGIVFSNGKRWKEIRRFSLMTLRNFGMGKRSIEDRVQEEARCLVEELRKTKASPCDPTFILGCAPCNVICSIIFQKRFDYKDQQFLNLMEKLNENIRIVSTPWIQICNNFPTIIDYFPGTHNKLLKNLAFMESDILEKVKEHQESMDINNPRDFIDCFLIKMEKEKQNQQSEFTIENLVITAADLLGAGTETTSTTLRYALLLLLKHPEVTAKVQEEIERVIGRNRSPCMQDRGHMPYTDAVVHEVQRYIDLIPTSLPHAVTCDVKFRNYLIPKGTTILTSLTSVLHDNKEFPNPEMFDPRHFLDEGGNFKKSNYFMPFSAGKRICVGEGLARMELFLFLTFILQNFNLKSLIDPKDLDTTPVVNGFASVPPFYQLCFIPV
Muscarinic acetylcholine receptor M1 (Rattus norvegicus), sequence (P08482 whole entry, looked up): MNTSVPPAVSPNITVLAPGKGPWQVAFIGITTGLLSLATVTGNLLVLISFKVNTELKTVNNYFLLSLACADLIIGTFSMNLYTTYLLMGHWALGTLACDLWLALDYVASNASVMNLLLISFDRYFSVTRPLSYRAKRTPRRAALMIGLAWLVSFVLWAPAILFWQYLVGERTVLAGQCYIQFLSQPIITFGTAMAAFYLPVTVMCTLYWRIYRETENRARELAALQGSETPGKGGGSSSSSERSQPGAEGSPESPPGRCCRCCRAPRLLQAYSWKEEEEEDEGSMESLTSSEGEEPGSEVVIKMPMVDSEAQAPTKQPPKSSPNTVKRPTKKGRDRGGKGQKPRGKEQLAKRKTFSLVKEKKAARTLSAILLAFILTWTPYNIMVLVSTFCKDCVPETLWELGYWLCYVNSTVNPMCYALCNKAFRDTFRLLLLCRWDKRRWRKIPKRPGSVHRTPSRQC
Pyruvate kinase (Leishmania mexicana), sequence (Q27686 2-499 E452W): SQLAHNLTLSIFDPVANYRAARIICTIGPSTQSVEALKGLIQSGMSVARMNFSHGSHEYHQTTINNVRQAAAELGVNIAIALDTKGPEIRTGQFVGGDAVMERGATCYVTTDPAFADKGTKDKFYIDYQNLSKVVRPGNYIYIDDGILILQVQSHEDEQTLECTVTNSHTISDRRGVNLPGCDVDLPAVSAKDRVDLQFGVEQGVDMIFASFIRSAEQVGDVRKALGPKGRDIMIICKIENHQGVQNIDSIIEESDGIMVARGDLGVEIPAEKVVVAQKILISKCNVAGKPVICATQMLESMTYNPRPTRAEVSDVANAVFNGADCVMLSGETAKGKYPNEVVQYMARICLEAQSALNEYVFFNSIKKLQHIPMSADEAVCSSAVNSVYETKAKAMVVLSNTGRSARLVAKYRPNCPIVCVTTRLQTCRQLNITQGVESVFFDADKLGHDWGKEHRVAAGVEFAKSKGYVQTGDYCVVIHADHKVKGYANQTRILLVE
Alpha-galactosidase A (Homo sapiens), sequence (P06280 whole entry, looked up): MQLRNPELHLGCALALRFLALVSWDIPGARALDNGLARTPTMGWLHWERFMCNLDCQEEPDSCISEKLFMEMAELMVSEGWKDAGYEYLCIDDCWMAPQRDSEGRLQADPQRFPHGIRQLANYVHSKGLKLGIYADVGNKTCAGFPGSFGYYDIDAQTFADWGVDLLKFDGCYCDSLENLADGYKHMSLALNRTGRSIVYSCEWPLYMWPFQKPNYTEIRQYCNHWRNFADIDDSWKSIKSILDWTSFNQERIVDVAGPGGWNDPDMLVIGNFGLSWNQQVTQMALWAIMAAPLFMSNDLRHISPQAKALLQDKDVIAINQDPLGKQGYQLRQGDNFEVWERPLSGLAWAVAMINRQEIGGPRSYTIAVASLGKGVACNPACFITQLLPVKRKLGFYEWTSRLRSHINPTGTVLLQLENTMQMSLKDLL

Turning to `O=C(O)CCC/C=C\C[C@H]1[C@@H](/C=C\[C@@H](O)C2Cc3ccccc3C2)[C@H](F)C[C@H]1O`, the results for the activity change, negative = inhibition in assay [1] and in assay [3] were -14.7% [at 38 µM] and 14.3% [at 38 µM], respectively. The Potency entry in [2], in assay [7], in assay [8], in [9] and in [10] was “inactive” throughout. Moreover, the activity, negative = inhibition in assay [4] is 9.41% [at 38 µM]. Moreover, the Potency in assay [5] and in assay [6] was greater than 46 µM in each case.

In the case of `O=C(Oc1ccc2c(c1)CN(Cc1ccccc1)CO2)c1ccccc1`, the values for the activity change, negative = inhibition in assay [1], in assay [2] and in [3] were 10.8%, -14.3% [at 2.29 µM] and 13.3%, respectively. Further, the activity, negative = inhibition in [4] is 2.87%. The Potency is greater than 46 µM in assay [5], greater than 9.22 µM in assay [6] and 0.501 µM (active) in assay [9]. The Potency entry in [7], in assay [8] and in assay [11] was “inactive” throughout.

On to `NC(N)=N[C@H](CCC(=O)O)C(=O)O`, for which the activity change, negative = inhibition in assay [1] is -11% [at 38 µM]; in assay [3], -4.2% [at 38 µM]. For the same compound, the Potency entry in [2], in assay [7], in [8], in assay [11], in assay [13] and in assay [14] was “inactive” in each case. Also, the Potency result in [18] was “inactive”. Besides, the activity, negative = inhibition in assay [4] was 0.861% [at 38 µM]. For the same compound, the Potency in assay [5] and in [6] was greater than 46 µM throughout. In addition, the call in assay [12], in assay [15], in [16] and in assay [17] was inactive.

For the compound `CC[C@H](C)C(=O)O[C@@H]1CCC=C2C=C[C@H](C)[C@@H](CC[C@H]3C[C@@H](O)CC(=O)O3)[C@H]21`, the activity change, negative = inhibition in assay [1] is -28.7% [at 38 µM]; in assay [3] it was 6.96% [at 38 µM]. Besides, the Potency result in assay [2], in assay [7], in [8], in [9] and in [10] was “inactive” throughout. In assay [4], the activity, negative = inhibition was 10.1% [at 38 µM]. The Potency in assay [5] and in assay [6] was greater than 46 µM throughout.

As for `CN1C[C@@H](O)[C@@H](O)[C@@H](O)[C@@H]1CO`, the activity change, negative = inhibition in assay [1] is 0.324% [at 38 µM]; in [3] it was 16.3% [at 38 µM]. The Potency result in assay [2], in assay [7], in [8], in assay [9] and in assay [10] was “inactive” in each case. Further, the activity, negative = inhibition in assay [4] is -5.85% [at 38 µM]. The Potency in assay [5] and in [6] was greater than 46 µM throughout.

`COc1cc([C@@H](O)CO)ccc1OS(=O)(=O)O`: the activity change, negative = inhibition in [1] is 6.76% [at 38 µM]; in [3], 4.87% [at 38 µM]. Moreover, the Potency entry in assay [2], in [7], in assay [8] and in [18] was “inactive” each time. In assay [4], the activity, negative = inhibition was 7.18% [at 38 µM]. For the same compound, the Potency in assay [5] and in [6] was greater than 46 µM throughout. The outcome in assay [12], in assay [15] and in assay [17] was inactive.

Take `O=C(O)c1nc2nc(Cl)c(Cl)nc2[nH]1`: the results for the activity change, negative = inhibition in assay [1] and in assay [3] were 0.697% and -0.0714%, respectively. Besides, the Potency entry in assay [2], in assay [7], in [8] and in [11] was “inactive” throughout. Besides, the activity, negative = inhibition in assay [4] is 2.39%. Further, the Potency in [5] was greater than 46 µM; in [6], greater than 9.22 µM.
